The values below come from PubChem BioAssay AID1851 (National Center for Advancing Translational Sciences (NCATS), 2009).

What is called AC50 is the concentration giving half of the maximal activity seen.

Hit rate of the full screen: of about 16,000 compounds, about 5,100 (32%) were called active. Inconclusive results (about 25%) are left out. The list shows a part of the results. A number with no mark means an inactive call. Calls follow the shape of the dose curve; as a rule, active = well fitted curve in the direction sought with a large enough effect; inconclusive = small, poorly fitted or top-dose-only effect, or effect the other way; inactive = no such curve, though single readings can be large or run the other way.
% is scaled to controls: 0 for no effect and ±100 for the full control effect.

The target of this test is Cytochrome P450 3A4 (Homo sapiens) (UniProt P08684). Kind of test: Cytochrome panel assay with activity outcomes. The note with it: recombinant CYP, pro-luciferin dealkylation, luminescence, p450-cyp3a4; series mostly up to 57.1 µM; activity, negative = inhibition: at the top concentration.
Sequence of Cytochrome P450 3A4 (Homo sapiens) (P08684 whole entry, looked up): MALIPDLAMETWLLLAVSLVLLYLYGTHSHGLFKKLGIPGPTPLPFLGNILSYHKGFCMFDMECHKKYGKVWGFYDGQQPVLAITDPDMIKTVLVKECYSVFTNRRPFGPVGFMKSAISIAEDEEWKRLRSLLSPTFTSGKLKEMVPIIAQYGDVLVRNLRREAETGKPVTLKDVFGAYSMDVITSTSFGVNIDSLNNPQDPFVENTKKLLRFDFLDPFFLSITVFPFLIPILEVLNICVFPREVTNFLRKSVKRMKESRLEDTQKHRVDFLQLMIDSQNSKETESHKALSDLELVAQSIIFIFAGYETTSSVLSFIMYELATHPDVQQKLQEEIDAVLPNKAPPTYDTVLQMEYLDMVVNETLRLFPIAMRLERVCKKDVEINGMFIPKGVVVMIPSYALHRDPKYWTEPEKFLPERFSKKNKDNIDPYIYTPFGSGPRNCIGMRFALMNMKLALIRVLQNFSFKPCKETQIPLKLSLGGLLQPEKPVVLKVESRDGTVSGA
For the compound `CCCCCCCCCCCCCC(=O)O[C@H](CC(=O)O)C[N+](C)(C)C`, the “activity, negative = inhibition” value was -18.2%.
On the same count and under the same terms, then `O=C(O)C12CC3(C(=O)O)CC(C(=O)O)(CC(C(=O)O)(C1)C3=O)C2=O`, with -8.55% [at 11.4 µM].
Consider `Cc1ccc(CNC(=O)CN2C(=O)COc3ccc(C)cc32)cc1`, for which the AC50 was 1.78 µM (active).
As to `CS(=O)(=O)c1ccccc1-c1nc(-c2cc(C(F)(F)F)cc(C(F)(F)F)c2)no1`, the activity, negative = inhibition was 4.25% [at 2.29 µM].
The same measure, in the same setting: then `FC(F)(F)c1cc(-c2ccco2)nc(NCCc2ccccc2)n1`, with 0.414% [at 2.29 µM]; and `CC(C)N(CC(=O)O)CC(=O)O`, with -7.3% [at 11.4 µM]; and `O=C1C(Cl)=C(Nc2ccc(S(=O)(=O)Nc3ccccn3)cc2)C(=O)c2ccccc21`, with -10.8% [at 11.4 µM].
In the case of `CC1(C)Cc2c(sc3c2C(=O)N(c2ccccc2)C2=NCCN23)CS1`, the “activity, negative = inhibition” value is -23.7%.
For the compound `Cc1cccc(OCCSCc2nc3ccccc3[nH]2)c1`, the AC50 was 7.08 µM (active).
With `CN(C)S(=O)(=O)Oc1ccsc1C(=O)Nc1ccc(Cl)cc1`, the concentration at half-maximal activity (AC50) is 15.8 µM (active).
Consider `O=C(O)Cc1cccnc1`, for which the activity, negative = inhibition was -12.2% [at 11.4 µM].
For `CC(C)Nc1cc(C(F)(F)F)nc(-c2ccccn2)n1`, the “activity, negative = inhibition” value was -7.62%.
`CCn1nc(C(=O)Nc2ccccc2C)c(Cl)c1Cl`: the “activity, negative = inhibition” value was -3.65%.
On to `Nc1ccc(N=Nc2c(S(=O)(=O)O)cc3ccccc3c2S(=O)(=O)O)cc1`, for which the activity, negative = inhibition was 5.34% [at 11.4 µM].
For `Cc1cc(N)c2cc(NC(=O)Nc3ccc4nc(C)cc(N)c4c3)ccc2n1`, the activity, negative = inhibition is -7.21% [at 11.4 µM].
As for `CCCCCC1CCC(C(=O)NNC(=S)NCC)CC1` (centres undefined), the activity, negative = inhibition was -1.07% [at 2.29 µM].
As to `Nc1cc(Cl)ccc1Oc1ccc(Cl)cc1`, the “activity, negative = inhibition” value is 13.4%.
For `CC(=O)OC[C@@H]1O[C@H](CCON=C(C)C)C=C[C@@H]1OC(C)=O`, the activity, negative = inhibition is -14.8% [at 11.4 µM].
As to `CCn1c(SCC(=O)NC2CCCc3ccccc32)nnc1-c1cccs1` (centres undefined), the AC50 was 2.82 µM (active).
On to `CC(NC(=O)Cn1cnc([N+](=O)[O-])n1)c1ccccc1` (centres undefined), for which the “activity, negative = inhibition” value was 0.0886%.
As to `COc1ccccc1CNc1ccnc(-c2ccoc2)n1`, the AC50 is 2.51 µM (active).
Same read-out and setting: then `O=C(NCc1ccc(F)cc1)C(c1ccncc1)N(C(=O)c1csnn1)C1CC1` (centres undefined), with 2 µM (active); and `CC(=O)C1=NOC(CNC(=O)c2c(-c3ccccc3Cl)noc2C)C1` (centres undefined), with 15.8 µM (active); and `Cc1nc2c3cnn(-c4ccc(C)c(C)c4)c3ncn2n1`, with 17.8 µM (active).
For the compound `CC(=O)c1cc2c(cc1NC(=O)c1c(-c3ccccc3)noc1C)OCO2`, the AC50 is 1.58 µM (active).
As to `C[C@@]12C[C@H](O)[C@@H]3[C@H](CCC4=CC(=O)CC[C@]43C)[C@H]1CC[C@@H]2c1csc(N)n1`, the AC50 is 2.51 µM (active).
On to `COc1ccc(Nc2cc(=O)n(C3CCCCC3)c(=O)[nH]2)c(OC)c1`, for which the AC50 is 12.6 µM (active).
For the compound `Cc1c(-c2c(C#N)c(N)nc3c2CCCCCC3)cnn1C`, the AC50 was 7.94 µM (active).
Turning to `COc1ccc(CCN(C(=O)C(F)(F)F)C(C(=O)NC2CCCC2)c2cccs2)cc1` (centres undefined), the half-maximal activity concentration (AC50) is 3.55 µM (active).
On to `CC(C)NC(=O)CC(=O)N/N=C/c1ccc(Br)cc1`, for which the “activity, negative = inhibition” value was -3.05%.
Take `CNc1nc(-c2ccccc2Cl)nc2ccccc12`: the AC50 is 25.1 µM (active).
Turning to `O=C(Oc1ccccc1)N1CCC[C@@]2(CCN(c3ccncc3)C2)C1`, the AC50 was 12.6 µM (active).
For the compound `CC1Cc2ccccc2N1C(=O)CN1C(=O)COc2ccccc21` (centres undefined), the activity, negative = inhibition was -6.97% [at 2.29 µM].
With `N/C(=N\O)c1cn([C@@H]2O[C@@H](CO)[C@H](O)[C@@H]2O)c2ncnc(NO)c12`, the activity, negative = inhibition is -7.27% [at 11.4 µM].
In the case of `Clc1ccc(-c2nnc(CCc3ccccc3)o2)c(Cl)c1`, the “activity, negative = inhibition” value is 0.747% [at 2.29 µM].
For the compound `COc1ccc(CNc2ncnc3ccc(-c4cccnc4)cc23)c(OC)c1`, the AC50 is 1.26 µM (active).
On the same count and under the same terms, under `COc1ccc(CCNc2nc(-c3cccnc3)cs2)cc1OC` stands 3.16 µM (active); under `Cc1cccc(OCC(=O)N2CCC(N3CCCCCC3)CC2)c1`, “inactive”.
As to `Cc1ccc2c(c1)N(CC(=O)NC1CCC(C)CC1)C(=O)CO2` (centres undefined), the AC50 was 7.08 µM (active).
On the same count and under the same terms, under `Cc1ccc(C(=O)COC(=O)c2ccccc2N2C(=O)C3C4CCC(C4)C3C2=O)cc1C` (centres undefined) stands 12.6 µM (active).
Take `O=C(NCCCN1CCCCCC1)[C@@H](c1ccccc1)C1CCCCC1`: the AC50 was 3.98 µM (active).
Consider `CC(=O)NC(NC(C)=O)c1ccc(Br)cc1`, for which the “activity, negative = inhibition” value is 8.11%.
Take `O=C(Nc1ccccc1)OCc1cc(-c2ccc(Cl)cc2)on1`: the activity, negative = inhibition was 3.33% [at 2.29 µM].
Regarding `O=C(/C=C/c1ccccc1)NC(NC(=S)Nc1ccc(Cl)cc1)C(Cl)(Cl)Cl` (centres undefined), the concentration at half-maximal activity (AC50) was 4.47 µM (active).
In the case of `CSC(=NC#N)N1CCN(c2ccc(Cl)cc2)CC1`, the “activity, negative = inhibition” value is 22.3%.
Regarding `CCN(CCCc1ccccc1)CCCc1ccccc1`, the activity, negative = inhibition was -5.25% [at 25.6 µM].
As to `COc1ccc(C(=O)N2CCC[C@@]3(CCN(Cc4ccc(C#N)cc4)C3)C2)cc1`, the AC50 is 10 µM (active).
The same measure, in the same setting: then `c1cc(CSSCc2ccncc2)ccn1`, with 2.51 µM (active).
Consider `Cc1cccc(NC(=O)CCCN2C(=O)c3cccc4cccc(c34)C2=O)c1`, for which the AC50 is 2.24 µM (active).
For `CC1CCC(C(C)C)C(OCC(O)CN2CCN(Cc3ccccc3)CC2)C1` (centres undefined), the “activity, negative = inhibition” value is -17.1%.
On to `O=C(c1cc(C(F)(F)F)cc(C(F)(F)F)c1)N1CCC2(CC1)CN(c1ccncc1)C2`, for which the “activity, negative = inhibition” value was -5.48%.
As to `COc1cccc(C(=O)NNC2=CC(=O)CC(C)(C)C2)c1`, the activity, negative = inhibition is 3.39% [at 2.29 µM].
In the case of `Cc1ccc(/C=C/C(=O)N2CC(C)CC(C)C2)o1` (centres undefined), the “activity, negative = inhibition” value is 9.56%.
Regarding `COc1cccc(C(=O)Nc2cc(C(F)(F)F)ccc2Cl)c1`, the AC50 was 7.94 µM (active).
For the compound `Cc1ccccc1-c1nc(N2CCN(C)CC2)c2ccccc2n1`, the AC50 was 20 µM (active).
Take `O=C(O)c1nn(-c2ccccc2)ccc1=O`: the activity, negative = inhibition was -15.6% [at 11.4 µM].
For the compound `N#Cc1nc(COc2ccccc2Cl)oc1NCc1ccco1`, the AC50 was 5.01 µM (active).
Turning to `COc1cccc(N(CC(=O)Nc2cccc(C(C)=O)c2)S(C)(=O)=O)c1`, the half-maximal activity concentration (AC50) was 11.2 µM (active).
The same measure, in the same setting: under `C#CCCCO/N=C1/C[C@@H](O)[C@@H](O)[C@@H]2[C@@H]3C(=O)N([C@@H](C)c4ccccc4)C(=O)[C@H]3CC[C@@H]12` stands 3.98 µM (active).
